Results published in publication PMC11062922 (Nature Chemical Biology, 2023).

The compounds below were run on MAPK14. Details: read-out: apparent Kd; compound concentrations:100 nM and 1000 nM (sheet 'Samples'); n = 1.
Set-up: species or system human, MV4-11 + K-562 + COLO205 + SK-N-BE2 + OVCAR-8

Structure (SMILES) | potency estimated from few doses [nM]
CS(=O)(=O)CCCn1c(=O)c(Oc2ccc(F)cc2F)cc2cnc(NC3CCOCC3)nc21 [RO5033700-000] | 7.7
N#CCn1c(=O)c(Oc2ccc(F)cc2F)cc2cnc(NC3CCOCC3)nc21 [RO5040027-000] | 3.79
Cl.Cn1c(=O)c(Oc2ccccc2F)cc2cnc(NC3CCOCC3)nc21 [RO3304805-001] | 58.4
Cl.Cn1c(=O)c(Oc2ccc(F)cc2F)cc2cnc(N[C@H]3CC[C@H](O)CC3)nc21 [RO3305413-001] | 5.68
CC(C)Nc1ncc2cc(Oc3ccc(F)cc3F)c(=O)n(C)c2n1.Cl [RO3309180-001] | 9.9
Cc1ccc(NC(=O)c2ccnc(N3CCCCC3)c2)cc1-c1ccc(C(=O)NCC2CC2)cc1 [GW775610X] | 199

The compounds below were run on MAPK8. Details: read-out: apparent Kd; compound concentrations:100 nM and 1000 nM (sheet 'Samples'); n = 1.
Set-up: species or system human, MV4-11 + K-562 + COLO205 + SK-N-BE2 + OVCAR-8

Structure (SMILES) | potency estimated from few doses [nM]
CS(=O)(=O)CCCn1c(=O)c(Oc2ccc(F)cc2F)cc2cnc(NC3CCOCC3)nc21 [RO5033700-000] | 466
N#CCn1c(=O)c(Oc2ccc(F)cc2F)cc2cnc(NC3CCOCC3)nc21 [RO5040027-000] | 523
Cl.Cn1c(=O)c(Oc2ccc(F)cc2F)cc2cnc(N[C@H]3CC[C@H](O)CC3)nc21 [RO3305413-001] | 75.9
CC(C)Nc1ncc2cc(Oc3ccc(F)cc3F)c(=O)n(C)c2n1.Cl [RO3309180-001] | 1080
O=c1[nH]c2nc(NC3CCOCC3)ncc2cc1Oc1ccc(F)cc1F [RO3310867-000] | 554

These compounds were tested on MAPK9. Details: read-out: apparent Kd; compound concentrations:100 nM and 1000 nM (sheet 'Samples'); n = 1.
Set-up: species or system human, MV4-11 + K-562 + COLO205 + SK-N-BE2 + OVCAR-8

Structure (SMILES) | potency estimated from few doses [nM]
CS(=O)(=O)CCCn1c(=O)c(Oc2ccc(F)cc2F)cc2cnc(NC3CCOCC3)nc21 [RO5033700-000] | 110
N#CCn1c(=O)c(Oc2ccc(F)cc2F)cc2cnc(NC3CCOCC3)nc21 [RO5040027-000] | 146
Cl.Cn1c(=O)c(Oc2ccccc2F)cc2cnc(NC3CCOCC3)nc21 [RO3304805-001] | 484
Cl.Cn1c(=O)c(Oc2ccc(F)cc2F)cc2cnc(N[C@H]3CC[C@H](O)CC3)nc21 [RO3305413-001] | 26.4
CC(C)Nc1ncc2cc(Oc3ccc(F)cc3F)c(=O)n(C)c2n1.Cl [RO3309180-001] | 369
O=c1[nH]c2nc(NC3CCOCC3)ncc2cc1Oc1ccc(F)cc1F [RO3310867-000] | 98.4
